This note sets out measurements from PubChem BioAssay AID1345085 (National Center for Advancing Translational Sciences (NCATS), 2018).

SMILES strings stand for the structures. Records with an inconclusive call do not appear. Calls of active or inactive are those of the source. Calls follow the shape of the dose curve; as a rule, active = well fitted cell-killing curve with a large enough effect; inconclusive = small, poorly fitted or top-dose-only effect, or effect the other way; inactive = no such curve, though single readings can be large or run the other way.
Potency is read from the fitted curve at half-maximal effect.

The test system of the test is HeLa. The test is described as follows: Confirmatory qHTS for gynecologic anti-cancer compounds from libraries of approved drugs and bioactive compounds. Also: nearly all actives have a fitted effect of over 55% in size. As to conditions: gynecologic cancer cell panel viability, ATPlite luminescence, 48 h; series mostly up to 57.6 µM. In outline:
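Cells (1,000/well) were plated, left 16 h at 37 C/5% CO2, then given compound at 11 concentrations (1:3) from 57.5 uM to 0.977 nM for 48 h. ATPlite luminescence after 15 min at room temperature gave IC50 values.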
(In general: Quantitative high-throughput screening tests each substance at several concentrations.)
On to `NC(=O)c1cnc(-c2ccc(C3(N)CCC3)cc2)c(-c2ccccc2)c1`, for which the Potency is 30.6 µM (active).
The value for `Cc1nc(NC(=O)N2CCCC2C(N)=O)sc1-c1ccnc(C(C)(C)C(F)(F)F)c1` (stereo not drawn) was 19.3 µM (active); that for `CCCCc1oc2ccccc2c1C(=O)c1cc(I)c(OCCN(CC)CC)c(I)c1` was 50.1 µM (active).
